# The panel holds about 83,000 compounds, 20% with a hit somewhere; the sample as a whole holds those more often.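 Step 1: grow cells in 96-well plates. Step 2: add test compound at a single concentration. Step 3: incubate 48 h. Step 4: record percent growth.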 Unmarked numbers belong to inactive results. Activity calls are given as the source filed them. How the source made its calls: active means growth percent below 10; inactive means the rest.
# Experiments:
# Assay in all cases: NCI-60 one-dose screen, 48 h (100 = growth as untreated, 0 = no growth, -100 = all killed)
# Conditions in all cases: 10 µM unless noted
# SK-MEL-2 melanoma = system: SK-MEL-2 melanoma
# EKVX NSCLC = system: EKVX NSCLC
# SN12C renal = system: SN12C renal
# UO-31 renal = system: UO-31 renal
# TK-10 renal = system: TK-10 renal
# ACHN renal = system: ACHN renal
# CAKI-1 renal = system: CAKI-1 renal
# A498 renal = system: A498 renal
# SR leukemia = system: SR leukemia
# OVCAR-8 ovarian = system: OVCAR-8 ovarian
# OVCAR-5 ovarian = system: OVCAR-5 ovarian
# OVCAR-4 ovarian = system: OVCAR-4 ovarian
# SK-OV-3 ovarian = system: SK-OV-3 ovarian
# IGROV1 ovarian = system: IGROV1 ovarian
# OVCAR-3 ovarian = system: OVCAR-3 ovarian
# HS 578T breast = system: HS 578T breast
# NCI/ADR-RES ovarian = system: NCI/ADR-RES ovarian
# RPMI-8226 leukemia = system: RPMI-8226 leukemia
# CCRF-CEM leukemia = system: CCRF-CEM leukemia
# MOLT-4 leukemia = system: MOLT-4 leukemia
SMILES,growth (SK-MEL-2 melanoma),growth (EKVX NSCLC),growth (SN12C renal),growth (UO-31 renal),growth (TK-10 renal),growth (ACHN renal),growth (CAKI-1 renal),growth (A498 renal),growth (SR leukemia),growth (OVCAR-8 ovarian),growth (OVCAR-5 ovarian),growth (OVCAR-4 ovarian),growth (SK-OV-3 ovarian),growth (IGROV1 ovarian),growth (OVCAR-3 ovarian),growth (HS 578T breast),growth (NCI/ADR-RES ovarian),growth (RPMI-8226 leukemia),growth (CCRF-CEM leukemia),growth (MOLT-4 leukemia)
C[n+]1cccc(CC(=O)NO)c1,100%,102%,94.7%,97.3%,94.8%,98.4%,104%,115%,98.4%,95.3%,110%,106%,90.9%,101%,110%,101%,105%,–,–,–
COc1ccc(-c2cc(-c3cc(OC)ccc3OC)nc(SCC(=O)c3ccccc3)c2C#N)cc1,89.6%,100%,93.7%,81.9%,114%,91.6%,95.3%,93.9%,83.3%,96.6%,103%,91.8%,86.7%,97.3%,108%,97.3%,93.1%,105%,–,–
COc1cccc(-c2nn(-c3ccccc3)cc2-c2ccnc(NCCCNC(=O)c3ccccc3)c2)c1,63.6%,55.8%,67.2%,39.3%,60.7%,69%,67.3%,–,-19.8% (active),38%,92.7%,43.1%,41.7%,67.1%,51.2%,51.3%,27.1%,27.9%,27.7%,–
Cc1c(C(=O)OC(=NC2CCCCC2)NC2CCCCC2)sc2c1c(=O)nc1c(C#N)n[nH]n12,93.6%,109%,117%,79.6%,117%,106%,101%,–,–,104%,75.8%,105%,106%,84.6%,105%,104%,106%,137%,300%,99.7%
COc1cc(C2CC(c3cc(OC)c(OCCCOc4ccc(-n5c(/C=C/c6ccccc6)nc6ccccc6c5=O)cc4)c(OC)c3)=NO2)cc(OC)c1OC (stereo not given),92.3%,118%,127%,86.7%,139%,91.3%,115%,123%,–,104%,105%,87%,114%,–,118%,108%,107%,-9.38% (active),–,–
C[C@]12CC[C@@H]3c4cc(OC(F)F)c(O)cc4CC[C@H]3[C@@H]1CC[C@@H]2OS(N)(=O)=O,42.1%,24.6%,44.2%,38.2%,93.2%,50.7%,34.5%,-7.08% (active),–,39.3%,57.5%,67.7%,39.7%,37.1%,-0.18% (active),32.5%,12.5%,26.6%,–,–
COc1cc(Cn2ncc3ccc(NC(=O)c4cc5ccccc5oc4=N)cc32)cc(OC)c1OC,88%,71.5%,87.2%,51.3%,91.4%,57.1%,82.4%,98.3%,–,86.8%,58.3%,86.6%,79.4%,46%,38.8%,90%,50%,51.7%,–,–
CN(C)c1ccc(/C=C/C(=O)c2cccc(Nc3nc(Nc4ccccc4)nc(Nc4ccccc4)n3)c2)cc1,62.1%,77.8%,91.6%,73.5%,90.9%,90.6%,91.6%,–,77.4%,81.2%,93.9%,30.7%,93.2%,69%,102%,78.9%,76.4%,53.4%,–,–
CCN1C(=O)N(CC)C2Nn3c(s/c(=C\c4cccc([N+](=O)[O-])c4)c3=O)=NC21 (stereo not given),73.3%,72.7%,48.6%,56.8%,17.9%,50.5%,35.3%,5.28% (active),–,44.7%,45.4%,59.6%,51.7%,53.1%,9.24% (active),41.3%,16.1%,64.8%,–,–
CC1=CN2C(=O)C3C4=C(CCCC4)SC3N=C2CN1c1c(C)cccc1C (stereo not given),116%,81%,99.6%,90.7%,100%,96.2%,81.1%,–,41.8%,109%,94%,93.3%,114%,107%,93.9%,103%,99.6%,54.4%,–,77%
Cn1cc(-c2csc(-c3ccccc3)n2)c2cccnc21,-48.2% [100 µM] (active),4.11% [100 µM] (active),-58.2% [100 µM] (active),-28.7% [100 µM] (active),-45.7% [100 µM] (active),0.882% [100 µM] (active),-32.4% [100 µM] (active),–,0.511% [100 µM] (active),2.29% [100 µM] (active),-44.2% [100 µM] (active),-19.4% [100 µM] (active),-30.1% [100 µM] (active),-20.7% [100 µM] (active),-31.8% [100 µM] (active),20.8% [100 µM],-27.8% [100 µM] (active),–,–,-8.37% [100 µM] (active)
Cc1cc(C)c(-c2c(C)cc(C)cc2CBr)c(CBr)c1,94.5%,102%,80.3%,75.9%,103%,75%,87.6%,–,–,68.3%,97.1%,74.1%,101%,90.3%,90.9%,86.6%,72.2%,50.2%,42%,–
CC(C)(C)c1ccc(/C=C/C(=O)Nc2ccc(O)cc2)cc1,94.6%,89.2%,61.8%,31.6%,103%,60.6%,61.7%,–,–,45.7%,89.8%,73.8%,96.8%,62.2%,60.4%,80.4%,59.9%,59.8%,–,29.4%
Cc1ccc(N2CCN(C(=S)c3cccs3)CC2)cc1,94.9%,108%,102%,94.8%,87.3%,120%,96.4%,–,–,100%,96.8%,107%,106%,99.3%,113%,124%,112%,95.6%,95.3%,93.6%
Cc1ccc(-c2cc(-c3cccnc3)[nH]c(=O)c2C#N)cc1,120%,101%,104%,84.1%,116%,103%,87%,–,–,103%,107%,103%,114%,106%,106%,102%,105%,101%,101%,115%
NC(=S)N/N=C/Cc1ccccc1,106%,89.1%,102%,64.4%,107%,102%,116%,99.8%,–,84.3%,120%,65.5%,111%,79%,109%,103%,83.7%,88.3%,–,–
O=C(Nc1cccc(Oc2nnc(Cl)c3ccccc23)c1)Nc1ccc(Cl)c(C(F)(F)F)c1,-72.1% (active),-6.74% (active),-71.9% (active),-28.4% (active),-51.5% (active),-8.47% (active),11.7%,–,-23.8% (active),-16.8% (active),-7.38% (active),2% (active),-44.1% (active),-16.8% (active),-41.9% (active),-17.2% (active),-28.2% (active),-15.9% (active),-5.44% (active),–

# From PubChem BioAssay (NCI)
